Measurements from PubChem BioAssay AID1259336 (Sattelle Laboratory, UCL Respiratory, Division of Medicine, …, 2017).
Activity calls are given as the source filed them. Rule as the data show it: active = log2 fold change growth below about -1.8; inactive = the rest.

Assay: C. elegans growth inhibition, whole organism, log2 fold change (AID 1259336);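 also: growth scored by imaging after five days at 20 °C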
Settings: anthelmintic screen, stronger effect = lower value

Compound	log2 fold change growth
NCCC(O)C(=O)N[C@@H]1C[C@H](N)[C@@H](OC2O[C@H](CN)[C@@H](O)[C@H](O)[C@H]2O)[C@H](O)C1OC1O[C@H](CO)[C@@H](O)[C@H](N)[C@H]1O (stereo partly drawn)	0.334 (inactive)
O=C1N(Cc2cc3ccccc3s2)C[C@H]2CN(Cc3ccccc3)CCN12	-0.864 (inactive)
Cc1ccc(NC(=O)c2cc(S(=O)(=O)NC(C)(C)C)ccc2C)nc1	0.26 (inactive)
COc1cc(C2=NCCN2)ccc1-n1cc(-c2cccc(C3=NCCN3)c2)nn1	-0.901 (inactive)
COc1ccc(N(CCc2cccc(C)n2)C(C)=O)cc1	0.0749 (inactive)
Cc1cc(NCCc2ccccc2)nc(/N=C(\N)Nc2ccc(Cl)cc2)n1	0.186 (inactive)
O=C(Nc1nc(-c2ccccn2)cs1)C1CC1c1ccccc1F (stereo not drawn)	-2.09 (active)
Cc1cc(OCC(=O)Nc2ccc(C(C)C)cc2)n(C)c(=O)c1C#N	0.363 (inactive)
Nc1nccc2ccc(-c3ccc4nccn4c3)cc12	0.14 (inactive)
CS(=O)(=O)c1ccc(C(=O)N(C[C@H]2CCCO2)c2nc3ccccc3s2)cc1[N+](=O)[O-]	0.211 (inactive)
CC1=Nc2ccc(Cl)cc2[C@@](O)(c2ccc(C)cc2)N1CCN1CCCCC1	0.034 (inactive)
Cc1ccc2[nH]c([C@H]3CCCNC3)c(-c3ccncc3)c2c1	0.649 (inactive)
Cc1ccccc1CN1CCC(O)(c2ccc(Cl)c(C(F)(F)F)c2)CC1	0.151 (inactive)
CCOC(=O)c1noc(N)c1-c1ccccc1	0.292 (inactive)
COC(=O)c1cccc2oc(-c3cccc(OC)c3NC(=O)c3cc(-c4ccccc4)on3)nc12	-0.13 (inactive)
CNC(=O)c1nn(C)c2c1C(C)(C)Cc1cnc(Nc3ccc(N4CCN(C)CC4)cc3)nc1-2	0.103 (inactive)
COc1ccc(O[C@@H](C)C(=O)Nc2ccc(Cl)cc2C)cc1	0.539 (inactive)
CC(C)(C)c1cc(C(=O)Nc2cccnc2)cc(C(=O)Nc2cccnc2)c1	0.00293 (inactive)
Nc1ncnc2c1ncn2[C@@H]1O[C@H](COS(=O)(=O)NC(=O)c2ccccc2O)[C@@H](O)[C@H]1O	0.353 (inactive)
O=C(Nc1cccc(Cl)c1)c1cnc(N2CCN(c3ccncc3)CC2)c(Cl)c1	-0.57 (inactive)
CS(=O)(=O)c1ccccc1C(=O)N(Cc1ccccc1)c1ccccc1	-0.293 (inactive)
CC[C@H](CO)NCCN[C@H](CC)CO	-0.0318 (inactive)
CC(=O)Oc1ccccc1C(=O)Nc1ncc([N+](=O)[O-])s1	0.253 (inactive)
